According to PubChem BioAssay AID731 (The Scripps Research Institute Molecular Screening Center, 2007):
About 520 (0.26%) of roughly 200,000 compounds were called active. Cut-off read from the data, not from the text of the source: active = activation above about 23%; inactive = the rest. The full list was thinned out, with actives kept by preference.

What follows are compounds tested against Peroxisome proliferator-activated receptor gamma (Homo sapiens) (UniProt P37231) (assay: PPARgamma agonists recruiting SRC-3 coactivator, primary screen, biochemical (AID 731;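 note: 0% = DMSO and 100% = reference agonist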)). Details: biochemical PPARgamma/SRC-3 coactivator recruitment assay; at 8 µM; active compounds read high.
Chain of Peroxisome proliferator-activated receptor gamma (Homo sapiens) (P37231 whole entry, looked up): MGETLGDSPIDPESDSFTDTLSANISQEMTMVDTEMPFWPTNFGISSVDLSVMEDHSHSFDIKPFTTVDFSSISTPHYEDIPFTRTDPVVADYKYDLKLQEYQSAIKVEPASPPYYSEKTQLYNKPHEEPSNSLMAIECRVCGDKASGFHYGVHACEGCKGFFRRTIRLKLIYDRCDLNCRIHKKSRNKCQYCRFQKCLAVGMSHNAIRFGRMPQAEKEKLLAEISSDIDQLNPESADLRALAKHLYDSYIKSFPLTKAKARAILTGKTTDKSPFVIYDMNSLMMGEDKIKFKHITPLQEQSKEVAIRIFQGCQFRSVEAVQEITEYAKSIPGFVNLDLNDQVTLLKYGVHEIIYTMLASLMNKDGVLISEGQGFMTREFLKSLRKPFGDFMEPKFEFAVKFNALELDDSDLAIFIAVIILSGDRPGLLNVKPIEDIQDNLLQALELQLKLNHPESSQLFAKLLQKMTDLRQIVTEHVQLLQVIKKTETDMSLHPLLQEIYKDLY

activation, active:
Cn1c(-c2sc3cc(C(F)(F)F)cnc3c2-c2ccccc2)n[nH]c1=S 50%, CC(=O)c1ccc(S(=O)(=O)N2CCN(c3nc4c(C)c(C)ccc4cc3C#N)CC2)cc1 56.6%, CCn1c(=O)cc(SCC(=O)NCc2ccc3c(c2)OCO3)c2ccccc21 31.8%, COc1cc(C(=S)N2CCOCC2)cc(OC)c1OC(=O)c1cc([N+](=O)[O-])c(C)c([N+](=O)[O-])c1 27.4%

activation, inactive:
COc1cc(NS(=O)(=O)c2ccc(NC(=O)CN3C(=O)c4ccccc4C3=O)cc2)ncn1 4.24%, Cc1ccc(-c2nc(C)sc2CC(=O)O)cc1 1.18%, COc1ccc(OCC(=O)Nc2ccc(N3CCC(C)CC3)cc2)cc1 1.65%, N#Cc1ccccc1Sc1ccccc1C(=O)OCC(=O)NC1CCCCC1 -1.17%, CC(=O)NS(=O)(=O)c1ccc(NC(=O)C2C3C=CC(C3)C2C(=O)O)cc1 (configuration not stated) 0.92%, Cn1nnnc1SCC(=O)Nc1nc2ccccc2s1 -4.08%, Cc1cccc(OP(=O)(Nc2c(C)n(C)n(-c3ccccc3)c2=O)Oc2cccc(C)c2)c1 2.47%, Cc1cccc(OCc2nnc(SCC(=O)N3CCN(C(=O)c4ccco4)CC3)n2C)c1C 9.2%, COc1ccc(N2C(=O)CC(SC(C)C)C2=O)cc1 (configuration not stated) -1.07%, CSCc1ccc(C(=O)Nc2cc(C)cc(C)c2)cc1 -4.38%, O=C(O)COc1ccc(/C=N/O)cc1Br 3.92%, CCc1nnc(NC(=O)[C@@H](NC(=O)c2cccc(C)c2)C(C)C)s1 -2.92%, CCOc1ccc(Br)cc1S(=O)(=O)Nc1cccc(S(=O)(=O)N(CC)CC)c1 -0.46%, CCn1c(C(C)C)n[nH]c1=S 1.32%, Cc1nc(SCC(=O)N2CC(=O)Nc3ccccc32)c2c(C)c(C)sc2n1 7.47%, Cc1cc(C(=O)CSc2nc(N)cc(=O)[nH]2)c(C)n1CCc1ccc(Cl)cc1 5.4%, COc1ccc2c(Cl)c(C(=O)NCc3ccco3)sc2c1 -2.31%, CCN(CC(=O)NCc1cccs1)C(=O)c1ccccc1F 1.34%, Cc1cccc(OCCNC(=O)CSc2ccc(C(F)(F)F)cc2[N+](=O)[O-])c1 -3.57%, O=C(NC(=S)Nc1cccc(-c2ccc(CO)o2)c1)c1cccs1 9.26%, Brc1ccc(C2CC(c3ccccc3)=Nc3ccccc3N2)cc1 (configuration not stated) 0.93%, COc1ccc(C2CC(c3ccccc3)=NN2C(=O)COC(=O)COc2ccccc2)cc1 (configuration not stated) -0.96%, CCOC(=O)C1CCN(C(=O)Cn2cc(C#N)c3ccccc32)CC1 13.8%, CCOC(=O)c1c(C)nc2c(c1C)c(=O)oc1ccccc12 15.5%, C/C(=N\NS(=O)(=O)c1ccc(Cl)cc1)c1ccc(NC(=O)c2ccco2)cc1 7.63%, N#C/C(=C(\O)C(F)(F)F)c1nnc2n1CCCCC2 -0.75%, O=C(C1=C[C@H](c2ccc(C(F)(F)F)cc2)C[C@H](OCc2ccc(CO)cc2)O1)N1CCN(Cc2ccccc2)CC1 5.31%, COc1ccccc1N1CCN(/N=C\C(Br)=C\c2ccccc2)CC1 0.45%, Cc1cc(C)cc(N(CC(=O)NCCSCc2ccco2)S(C)(=O)=O)c1 5.41%, CCn1nc(C)c(CN2CCN(Cc3ccc(OC)c(C)c3C)C(CCO)C2)c1C (configuration not stated) -0.59%, Cc1ccccc1NC(=O)C(C)c1ccc(-c2ccccc2)c(F)c1 (configuration not stated) -1.23%, COC(C(=O)NCc1ccccc1C)c1ccccc1 (configuration not stated) -1.48%, CN(C)c1ccc(C(CC(=O)O)C(=O)O)cc1 (configuration not stated) 5.46%, Cc1ccc(N2C(=O)C3C(c4ccccc4)(C2=O)C3(c2ccccc2)c2ccccc2)cc1 (configuration not stated) -5.3%, O=C(CN1CCN(c2ncccn2)CC1)Nc1ccccc1C(F)(F)F -0.44%, COc1ccc(/C=N/Nc2ncnc3sc4c(c23)CCCC4)cc1O -0.73%, COc1ccc(-n2nc3c(c2NC(=O)c2ccc(N4C(=O)CCC4=O)cc2)CSC3)cc1 2.03%, O=C(OCc1cc(Cl)ccc1OC(F)F)c1cccnc1 0.24%, COc1ccccc1C1/C(=C(/O)c2ccc(C)cc2)C(=O)C(=O)N1Cc1ccco1 (configuration not stated) -1.85%, Cc1ccc(CN(C)CC(=O)Nc2cccc([N+](=O)[O-])c2)o1 -1.37%, Cc1cc(C)cc(C(=O)N(CCc2ccccc2)C2=CC3CCC(C2)N3C)c1 (configuration not stated) 0.55%, CC(=O)Oc1ccc2c(C)c(CC(C)O)c(=O)oc2c1 (configuration not stated) -4.46%, COc1cc(NC(=O)c2cc([N+](=O)[O-])ccc2Br)ccc1NC(=O)c1ccco1 -4.35%, CCN(CC)S(=O)(=O)c1ccc(Cl)c(C(=O)NC(C)C(c2cccs2)N2CCCC2)c1 (configuration not stated) 5.06%, O=C(O)CCS(=O)(=O)c1ccc(-c2ccccc2)cc1 -2.87%, Cc1ccn(CC(=O)N2N=C(C(F)F)CC2(O)C(F)F)n1 (configuration not stated) 3.61%, O=C(NCc1ccccc1)C1=C[C@@H](C2CCCCC2)C[C@@H](OCc2ccc(CO)cc2)O1 -1.47%, O=C(NCc1nnc(SCC(=O)N2CCC(Cc3ccccc3)CC2)o1)c1ccco1 -1.46%, C/C(=C\c1ccccc1)C1NC(=O)c2c(sc3c2CCCC3)N1 (configuration not stated) 6.88%, COc1cc(C)c(S(=O)(=O)N2CCOCC2)c(C)c1C -6.91%, O=C(/C=C/Nc1ccccc1OC(F)(F)F)C(F)(F)F 1.89%, CCOc1ccc(NC(=O)CCC(=O)n2nc(C)cc2C)cc1 19.2%, CC(=O)N1CC(C)c2scc(C)[n+]2-c2ccccc21 (configuration not stated) 0.84%, CCCCCOc1ccc(/C=C/C(=O)NCCc2nc3ccccc3[nH]2)cc1OC 0.87%, CN(C)c1nnnn1-c1ccc(Cl)cc1 -1.68%, CCc1cc(C(=O)OC)c(NC(=O)CC2Sc3ccc(C(F)(F)F)cc3NC2=O)s1 (configuration not stated) -4.95%, Cc1cc(O)c(NC(=O)c2ccc(C)c([N+](=O)[O-])c2)cc1C -0.67%, Cc1ccc(S(=O)(=O)N(C)CC(=O)OCC(=O)N2CC(=O)Nc3ccccc32)cc1 -1.93%
